Screens (PubChem BioAssay)
This is a sample that favours compounds with a hit; in the whole collection about 7.5% have one here.
ELG1 genotox: inducers of genotoxicity in HEK293T ELG1-luciferase cells | HEK293T ELG1-luciferase reporter, luminescence, 16 h | Potency, µM (highest dose often 46 µM), actives largely listed as activators | 330,000 tested, 1.3% active; also: nearly all actives have a fitted effect of over 60% in size
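Genotoxic stress is detected as increased luminescence from luciferase-tagged ELG1 in HEK293T cells, measured with ONE-Glo after a 16 hr treatment at 37 °C.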
SMN2 splice enh: increases expression of the SMN2 splice variant; Potency, µM (highest dose often 46.1 µM), most hits filed as activators; 210,000 tested, 2.8% active; HEK293 SMN2-luciferase splicing reporter, luminescence, 30-36 h; also: nearly all actives have a fitted effect of over 55% in size
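HEK293 cells carry an SMN2 […]–luciferase reporter in which exon 7 inclusion puts luciferase in frame. Cells were plated 10-12 h before compound addition, then incubated 30-36 h at 37C. ONE-Glo luminescence was read; sodium butyrate at 4.5 mM final served as control.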
Rab9 prom act: activates the Rab9 promoter; Potency, µM (series often up to 9.22 µM), actives largely listed as activators; Huh7 Rab9 promoter-luciferase reporter, luminescence, 24 h; 320,000 tested, 2.8% active; also: nearly all actives have a fitted effect of over 60% in size
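Measured in stably transfected Huh7 cells bearing a Rab9 promoter–luciferase construct: 24 h compound treatment at 37 °C, followed by luminescence detection.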
NPC1 promoter act: NPC1 promoter activation; Huh7 NPC1 promoter luciferase reporter, 24 h; Potency, µM (doses to about 9.22 µM), usual class: activators; 320,000 tested, 2.4% active; AID 485313; also: nearly all actives have a fitted effect of over 60% in size
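NPC1 promoter–luciferase Huh7 cells; 24 h compound; luminescence.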
KinaseGlo FLuc: blocks Kinase-Glo luciferase, a counter-screen artifact | Kinase-Glo luciferase, ATP luminescence, 8 min | Potency, µM (series often up to 38.3 µM), actives largely listed as inhibitors | 200,000 tested, 0.28% active; also: nearly all actives have a fitted effect of over 60% in size
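Compound is pinned into ATP-containing buffer (10 uM ATP, imidazole pH 7.2, 7 mM MgCl2). Kinase-Glo luciferase reagent is then added. Light output is recorded following an 8-min room-temperature incubation.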
FLuc counter: firefly luciferase modulation, counter-screen for miR-21 project; P08659; purified FLuc, Km substrates, luminescence inhibition; Potency, µM (series often up to 57.5 µM), hits mostly inhibitors; 360,000 tested, 6.9% active; AID 588342; also: nearly all actives have a fitted effect of over 55% in size
Target sequence (P08659 whole entry, looked up): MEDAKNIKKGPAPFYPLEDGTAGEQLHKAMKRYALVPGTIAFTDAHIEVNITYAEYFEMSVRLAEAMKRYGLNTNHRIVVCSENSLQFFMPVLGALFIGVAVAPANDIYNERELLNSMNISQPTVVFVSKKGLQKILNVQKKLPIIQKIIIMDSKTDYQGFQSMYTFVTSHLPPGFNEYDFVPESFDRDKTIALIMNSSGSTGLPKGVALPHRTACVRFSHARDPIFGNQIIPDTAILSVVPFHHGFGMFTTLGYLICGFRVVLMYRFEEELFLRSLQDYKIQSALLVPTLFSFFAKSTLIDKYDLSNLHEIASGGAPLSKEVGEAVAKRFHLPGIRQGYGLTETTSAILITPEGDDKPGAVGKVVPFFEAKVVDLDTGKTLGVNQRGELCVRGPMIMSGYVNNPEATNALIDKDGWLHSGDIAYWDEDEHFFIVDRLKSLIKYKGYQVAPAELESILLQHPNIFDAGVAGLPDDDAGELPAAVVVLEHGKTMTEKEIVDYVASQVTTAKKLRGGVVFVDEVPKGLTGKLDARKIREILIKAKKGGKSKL
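Biochemical qHTS of compounds, final roughly 60 µM downward over six points, against 10 nM purified firefly luciferase using Km concentrations of substrates (10 uM D-luciferin, 10 uM ATP) in Tris acetate pH 7.5 buffer; luminescence output.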
Numbers stand for hits; – = inactive; ? = inconclusive; · = no result shown; [ ] = another dose, or the depositor's remark. Calls follow the shape of the dose curve; as a rule, active = well fitted curve in the direction sought with a large enough effect; inconclusive = small, poorly fitted or top-dose-only effect, or another doubt; inactive = no such curve, though single readings can be large; an effect the other way counts as inactive or inconclusive.

SMILES	ELG1 genotox	SMN2 splice enh	Rab9 prom act	NPC1 promoter act	KinaseGlo FLuc	FLuc counter
COc1cccc(NC(=O)c2ccc3snnc3c2)c1	–	?	?	?	–	19µM
Cc1cc(C)c2c(=O)cc(C(=O)Nc3ccc(S(=O)(=O)Nc4nc(C)cc(C)n4)cc3)oc2c1	·	–	·	·	·	?
COc1ccc(-c2ccc(SCC(=O)NCc3ccco3)nn2)cc1OC	–	–	–	–	–	21.3µM
CC(=O)c1ccc(NC(=O)COC(=O)c2nc(Cl)ccc2Cl)cc1	–	–	–	–	–	–
C(=C\c1ccco1)/c1ccc2ccccc2n1	?	·	4µM	?	·	1.2µM
O=C1N/C(=C/c2ccc(N3CCCC3)cc2)C(=O)N1c1ccccc1	–	–	–	–	–	?
Cc1cc2c(cc1NC(=O)c1ccccc1C)n(C)c(=O)c(=O)n2C	·	·	·	·	·	–
Oc1ccccc1CNc1ccc(OC(F)(F)F)cc1	–	·	?	–	–	?
COCCN(C(=O)c1ccco1)c1nnc(-c2ccc(F)cc2)s1	–	?	?	–	–	?
Cc1cccc(C)c1NC(=O)Cn1nnc(C(=O)Nc2c(C)cccc2C)c1N	·	–	·	·	·	–
O=c1c2[nH]c3ccccc3c2ncn1C1CCCCC1	?	–	?	4.47µM	–	?
COc1cc(-c2nnc(SCc3c(F)cccc3Cl)o2)cc(OC)c1OC	–	–	–	–	–	–
O=C(NCc1ccco1)c1cccn2c(=O)c3cc4ccccc4cc3nc12	?	?	–	–	–	–
CC1(C(=O)N2CC3(CC(c4cccc(NC(=O)COc5ccc(Cl)cc5)c4)=NO3)C[C@@H]2C(N)=O)CC1 (stereo partly drawn)	–	·	–	–	·	21.3µM
COc1ccc(S(=O)(=O)N(CCc2ccccc2)CC(=O)Nc2cccc(OC)c2)cc1	·	–	·	·	·	–
COc1cc(C(=O)Nc2ccc(OCC(=O)N3CCOCC3)cc2C)cc(OC)c1OC	–	·	–	–	·	–
Cc1ccsc1/C=C/c1ccc2cccc(O)c2n1	9.2µM	?	3.5µM	?	–	2.7µM
Cc1ccc(-c2cc(C(=O)NCC3CCCO3)no2)cc1 (stereo not drawn)	?	10µM	2.82µM	2.51µM	–	–[2.3 µM]
C/C(=N\Nc1nc2ccccc2[nH]1)c1ccc2c(c1)OCO2	–	–	–	–	–	27µM
COc1ccccc1C(=O)Nc1nc2nc(C)c(Cc3ccccc3)c(=O)n2[nH]1	·	–	·	·	·	?
CN(C(=O)c1cccnc1)c1nnc(-c2cccnc2)s1	–	–	–	–	–	–
COCCCNC(=O)/C=C/c1ccc(Cl)cc1	–	–	–	–	–	?
CC(C)c1ccc(-c2noc(SCC(=O)N(C)c3ccc(F)cc3)n2)cc1	·	·	·	·	·	6µM
COc1ccc(-c2cn(Cc3ccc(C)cc3)nn2)cc1	?	·	2.8µM	4µM	·	?
Cc1ccc(NC(=O)CCc2nnc3n(CC(C)C)c(=O)c4ccccc4n23)cc1C	·	–	·	·	·	–
SMILES	ELG1 genotox	SMN2 splice enh	Rab9 prom act	NPC1 promoter act	KinaseGlo FLuc	FLuc counter
O=C(NCCc1ccccc1)c1cccs1	2.91µM	11.2µM	2.82µM	2.82µM	–	10.7µM
COCCn1c(C)cc(C(=O)CSc2nc3ccccc3o2)c1C	?	7.9µM	0.35µM	0.63µM	–	1.3µM
O=C(NNC(=S)Nc1ccccc1)NNC(=S)Nc1ccccc1	–	–	–	–	–	–
COc1ccccc1C(=O)OCc1cc(=O)n2c(C)csc2n1	·	·	·	·	·	19µM
O=C(/C=C/c1ccccc1)Nc1ccc(CN2CCOCC2)cc1	–	–	?	–	–	12µM
CC1=NN(c2cccc(C(=O)O)c2)C(=O)/C1=C\C=C/c1ccccc1	–	–	–	–	–	2.4µM
COc1ccc2nc(NC(=O)CSc3n[nH]c(N)n3)sc2c1	15µM	·	?	?	·	9.5µM
COC(=O)c1ccc(Cl)cc1NC(=O)N1CCCn2nc(C)cc21	·	·	·	·	·	–
CCn1cnc2cc(NC(=O)c3ccco3)ccc21	18.4µM	5.01µM	1.58µM	2.82µM	–	10.7µM
O=C(COC(=O)c1ccccc1-n1cnnn1)c1ccc(F)c(F)c1	?	·	–	–	·	?
O=C(COC(=O)c1cccs1)NC12CC3CC(CC(C3)C1)C2	–	–	–	–	–	24µM
COCCNC(=O)c1cc2sc3ccccc3c2s1	14.6µM	14.1µM	2.82µM	?	–	10.7µM
Cc1ccnc(SCC(=O)c2ccc(Br)cc2)c1C#N	–	14.1µM	2.82µM	3.55µM	–	21.3µM
Cc1nc(-c2ccc(C)c(N3CCN(C(=O)Nc4cccc(Cl)c4C)CC3)c2)no1	·	·	·	·	·	–
COC(=O)CC[C@@H](C)C1CC[C@H]2[C@H]3CC[C@H]4C[C@@H]5CCC4(C)[C@@]3(O5)[C@@H](Br)[C@@H](Br)[C@@]12C (stereo partly drawn)	·	–[9.22 µM]	·	·	–[7.66 µM]	·
CC1CCc2c(cnc3ncnn23)C1 (stereo not drawn)	–	·	–	–	·	–
CN1CCC(=O)N([C@H](CC#N)c2ccccc2)CC1	–	·	–	–	·	–
CCCSCCCNC(=O)C1CCN(C(=O)c2cnn(-c3ccccc3)c2-n2cccc2)CC1	·	–	·	·	·	–
Cc1ccc(-c2ccc(=O)[nH]n2)cc1	–	–	–	–	–	–
CC1CCCC(C)N1CCCNC(=O)c1ccc2nc(N3CCCCC3)sc2c1 (stereo not drawn)	–	·	?	3.2µM	·	–
CCOc1ccc2nc(NC(=O)C3CCCO3)sc2c1 (stereo not drawn)	–	·	–	–	–	–
CC(=O)NC1=C(Nc2ccc(N(C)C)cc2)C(=O)c2ccccc2C1=O	–	·	?	–	·	12µM
O=C(Cn1c(=O)n(Cc2ccco2)c(=O)c2sc3ccccc3c21)Nc1ccc(F)cc1F	·	–	·	·	·	–
C/C(=N/OC(=O)CC(C)C)c1cc(-c2ccc(Cl)cc2)no1	?	18µM	2.8µM	?	–	?
COc1ccc(N2CCN(c3ccc4nnc(CCC(=O)Nc5ccc(C)cc5)n4n3)CC2)cc1	–	·	–	–	·	–
SMILES	ELG1 genotox	SMN2 splice enh	Rab9 prom act	NPC1 promoter act	KinaseGlo FLuc	FLuc counter
O=C(Nc1ccccn1)c1sc2cc([N+](=O)[O-])ccc2c1Cl	–	·	1.3µM	?	·	?
COc1ccc(CC(=O)Nc2sc3c(c2C(=O)Nc2c(C)cccc2C)CCCCC3)cc1	·	–	·	·	·	–
CCOC(=O)c1c(Nc2ccc(C)c(C)c2)nnc(-c2ccccc2)c1-c1ccccc1	·	–	·	·	·	–
O=C(Cn1nnc(-c2ccccc2)n1)N1CCCCC1	?	·	?	–	·	–
NCC1CCC(N)C(O[C@@H]2C(O)[C@H](O[C@H]3OC(CO)C(O)C(N)C3O)[C@@H](N)C[C@H]2N)O1 (stereo partly drawn)	·	–	·	·	–	·
CCOC(=O)c1sc(SCC(=O)Nc2ccc(N(C)C)cc2)nc1N	–	–	–	–	–	6.01µM
Cc1ccc(-c2cc(-c3ccccc3)no2)c(O)c1	0.37µM	·	2µM	3.2µM	–	0.17µM
